Compounds with a hit are over-represented: about 3.2% of the library has one in this group of screens.
LMNA splice mod – qHTS Assay for Modulators of Lamin A Splicing; HeLa LMNA splicing GFP/RFP minigene ratio, 48 h; Potency, µM (series often up to 46.1 µM), usual class: inhibitors; actives 0.01% (n = 200,000); AID 1487, 2009; active means well fitted inhibition curve with a large enough effect in the signal ratio, with a control signal flat, not every such curve was filed as active; inconclusive means small, poorly fitted or top-dose-only effect, or effect the other way, or a change in a side signal; the % refers to the signal ratio
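S3 HeLa stable clones carrying a lamin A-EGFP splicing minigene plus DsRed2 were seeded at 600 cells/well in Opti-MEM with 2% FBS, pin-dosed and incubated 48 h at 37°C. Acumen cytometry (488 nm) gave the GFP/RFP total-intensity ratio.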
Tau fluor cs – Counterscreen qHTS for Inhibitors of Tau Fibril Formation, Fluorescence Polarization. actives 0.93% (n = 280,000). Potency, µM (highest dose often 57.7 µM). AID 1463, 2008. tau K18 P301L Alexa594 fluorescence, heparin fibrillization; further: nearly all actives have a fitted effect of over 55% in size
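Human K18 P301L tau (15 uM unlabeled plus 0.24 uM Alexa 594-labeled, final) in 100 mM sodium acetate pH 7 was mixed with compound and 20 uM heparin and incubated 6 hr at 37 C.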
CBFb-RUNX1 inh – qHTS Assay for Compounds Blocking the Interaction Between CBF-beta and RUNX1 for the Treatment of Acute Myeloid Leukemia | 230,000 tested, under 10 active | Runt-related transcription factor 1 (Homo sapiens) + Core-binding factor subunit beta … | AID 1477, 2009 | AlphaScreen CBFb-His/RUNX1-biotin binding, biochemical | Potency, µM (highest dose often 59.8 µM), hits mostly inhibitors
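AlphaScreen binding: CBFb-His and RUNX1-biotin (30 nM each) preincubated 20 min, compound added for 15 min, then nickel and streptavidin beads for 90 min, all at room temperature. Disruption of the interaction by any mechanism counts as activity.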
JMJD2E inh – qHTS Assay for Inhibitors of Human Jumonji Domain Containing 2E (JMJD2E). AID 2147, 2009. actives 1.6% (n = 230,000). Lysine-specific demethylase 4E (Homo sapiens), B2RXH2. JMJD2E catalytic domain, FDH-coupled NADH fluorescence (FDH is formaldehyde dehydrogenase). Potency, µM (top dose mostly 57.1 µM), most hits filed as inhibitors; active means well fitted inhibition curve with a large enough effect, not every such curve was filed as active; inconclusive means small, poorly fitted or top-dose-only effect, or another doubt; inactive means no such curve, though single readings can be large or run the other way; further: nearly all actives have a fitted effect of over 50% in size
Target sequence (B2RXH2 1-337 limits assumed): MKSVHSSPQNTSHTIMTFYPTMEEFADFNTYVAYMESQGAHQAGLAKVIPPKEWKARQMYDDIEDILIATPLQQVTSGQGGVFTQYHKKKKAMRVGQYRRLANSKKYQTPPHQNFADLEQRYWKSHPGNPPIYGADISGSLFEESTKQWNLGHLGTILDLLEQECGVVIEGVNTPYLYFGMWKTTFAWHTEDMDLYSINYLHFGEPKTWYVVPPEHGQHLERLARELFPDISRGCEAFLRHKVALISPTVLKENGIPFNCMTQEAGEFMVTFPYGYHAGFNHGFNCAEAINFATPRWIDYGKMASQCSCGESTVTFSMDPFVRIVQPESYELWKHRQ
Tau fibril ThT – qHTS for Inhibitors of Tau Fibril Formation, Thioflavin T Binding | recombinant tau K18 P301L (four-repeat tau fragment), heparin-induced fibrillization, ThT fluorescence | Potency, µM (highest dose often 57.4 µM), usual class: inhibitors | actives 2.1% (n = 270,000) | AID 1460, 2008; further: nearly all actives have a fitted effect of over 55% in size
Target sequence (P10636 561-689 P618L limits assumed): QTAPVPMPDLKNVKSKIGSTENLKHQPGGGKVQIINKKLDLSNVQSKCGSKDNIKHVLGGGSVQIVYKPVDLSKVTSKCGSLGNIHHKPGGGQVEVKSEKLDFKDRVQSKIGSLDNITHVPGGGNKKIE
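Aggregation was driven by heparin (20 uM final) acting on recombinant tau […] bearing P301L in 100 mM sodium acetate pH 7; fibrils were detected with Thioflavin T.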
Tau FP inhib – qHTS for Inhibitors of Tau Fibril Formation, Fluorescence Polarization | AID 1468, 2008 | Potency, µM (top dose mostly 57.7 µM), actives largely listed as inhibitors | K18 P301L tau heparin fibrillization, Alexa594 FP, 6 h | actives 0.39% (n = 280,000); further: nearly all actives have a fitted effect of over 55% in size
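Quantitative HTS format: compounds meet 15 uM recombinant K18 P301L tau and Alexa 594-tau tracer in 100 mM sodium acetate pH 7; 20 uM heparin triggers fibrillization at 37 C over 6 hr; FP gives the signal.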
A number is an active result; n = inactive; u = inconclusive; x = no result shown; [ ] = another dose, or the depositor's remark. Unless noted, the call rests on the fitted dose curve; in most records, active means well fitted curve in the direction sought with a large enough effect; inconclusive means small, poorly fitted or top-dose-only effect, or another doubt; inactive means no such curve, though single readings can be large; an effect the other way counts as inactive or inconclusive.

SMILES	LMNA splice mod	Tau fluor cs	CBFb-RUNX1 inh	JMJD2E inh	Tau fibril ThT	Tau FP inhib
CCOc1cccc(/C=N/NC(=O)c2cc(-c3cccn3C)n[nH]2)c1O	u	u	u	32µM	u	n
CC#CCN1c2ccccc2[C@]23C[C@@H](C(=O)OC)N(S(=O)(=O)c4ccc5c(c4)OCCN5C)C2=NC(C(=O)OC)=C(C(=O)OC)[C@H]13	n[9.22 µM]	n[11.6 µM]	n[13.1 µM]	n[11.4 µM]	n[11.5 µM]	n[11.6 µM]
NC(=O)c1c(N)sc2c1CCCCC2	n	n	n	u	u	u
Cc1ccccc1Oc1cc(-n2ncc(Cl)c(Cl)c2=O)ncn1	u	n	n	n	10µM	u
O=c1[nH]c2ccccc2nc1/C=C/c1ccccc1	x	n	n	u	u	n
Nc1ccc(-c2nc3c(Cl)cc(N)cc3[nH]2)cc1	u	u	n	u	20µM	u
COc1ccc(Cl)cc1NC(=O)CSc1nnc2[nH]c(=O)cc(C)n12	n	n	x	x	n	n
CCc1nnc2c3ccccc3nc(Nc3ccc(C(C)=O)cc3)n12	n	n	x	x	n	n
Cc1ccccc1NC(=O)c1cccc2nc3ccccc3nc12	n	u	n	n	8.9µM	u
Cc1ccccc1CN1c2ccccc2-c2nc(SCC(=O)NCc3ccccc3)ncc2S1(=O)=O	x	n	x	x	n	n
CC(=O)c1ccc(NC(=O)C2CC(=O)N(Cc3ccccc3)C2)cc1 (stereo unspecified)	u	n	n	n	8.9µM	n
Cc1cccc(NCCC(=O)c2ccc([N+](=O)[O-])cc2)c1C	x	8.9µM[quencher]	n	n	u	n
C=CCCC(=O)Nc1nc(C)c(-c2csc(Nc3cc(Cl)ccc3OC)n2)s1	n	14.1µM[quencher]	n	n	u	n
Cn1c(SCc2ccccc2Cl)nc(=O)c2c1NC(=O)CC2c1cc(F)ccc1F (stereo unspecified)	n	n	x	x	n	n
Cc1ccc(C)n1-c1ccc(C(=O)O)cc1	u	n	u	14µM	u	n
Cc1cc(O)c(C(C)(C)C)cc1Sc1cc(C(C)(C)C)c(O)cc1C	x	x	n	x	x	x
Cc1ccc2[nH]c(C)cc(=O)c2c1	x	n	n	x	n	n
Cn1cc(S(=O)(=O)c2ccccc2)c(=O)c2cc(F)c(N3CCCCC3)cc21	n	n	x	x	n	n
NS(=O)(=O)c1ccc(NCc2ccccc2OCc2ccccc2F)cc1	n	n	n	n	n	n
O=[N+]([O-])c1cccnc1N1CCC(c2cc(-c3ccc(Cl)cc3Cl)n[nH]2)CC1	u	u	u	n	13µM	n
CCCCCn1c(=O)[nH]c2cc(C(=O)N3CCN(c4cccc(OC)c4)CC3)ccc2c1=O	x	n	x	x	n	n
CCOC(=O)c1c(C)oc2c1c(CN1CCN(CCO)CC1)c(O)c1ccccc12	n[9.22 µM]	u	n	u	u	u
CN(C)Cc1cc(O)c(CN(C)C)cc1O	n	u	u	u	7.08µM	u
O=c1cc2oc3cc(O)c(O)cc3c(-c3ccccc3O)c-2cc1O	x	u	x	14µM	2.5µM	13µM
CC1(C)CNc2cc(N)ccc2S1	n[9.22 µM]	14µM[quencher]	u	u	16µM	u
SMILES	LMNA splice mod	Tau fluor cs	CBFb-RUNX1 inh	JMJD2E inh	Tau fibril ThT	Tau FP inhib
CN1C2CCC1CC(NC(=O)CSCc1ccc(Cl)cc1Cl)C2 (stereo unspecified)	x	n	n	n	n	u
Cc1ccc(S(=O)(=O)Nc2ccc(-c3nc4cc(NS(=O)(=O)c5ccc(C)cc5)ccc4o3)cc2)cc1	n	u	n	u	n	16µM
CCN(CC)S(=O)(=O)c1ccc(C(=O)NCCSc2c(-c3ccccc3)[nH]c3ccccc23)cc1	x	4.5µM[quencher]	x	x	n	n
Cc1ccc(-c2nc(-c3cc4c([nH]c3=O)CC(C)(C)CC4=O)sc2C)cc1	x	n	x	x	n	n
COc1ccc(NC(=O)/C(C#N)=C/c2ccc(C)o2)cc1	x	n	x	x	u	n
Cc1nn(-c2ccccc2)c(Cl)c1/C=N/Nc1ccc(Cl)c(C(=O)O)c1	u	n	n	n	u	n
O=C(/C(=N/N=C/c1ccc(O)c(O)c1)c1ccccc1)c1ccccc1	n	13µM[quencher]	u	u	u	n
Oc1ccc(/C=C/c2nc(-c3ccccc3O)n(-c3ccccc3)n2)c(O)c1	x	5.62µM[quencher]	x	x	u	u
Cc1ccc(C)c(NC(=O)Nc2nnc(N(CC(C)C)CC(C)C)s2)c1	x	n	x	x	n	n
NS(=O)(=O)c1ccc(N=C2C(=O)Nc3ccccc32)cc1	n	n	n	n	u	u
COCc1ccc(O)c2ncccc12	n	n	x	10µM	n	n
CN(C)c1ccc(NC(=O)c2cn(-c3ccccc3)nc2-c2cccs2)cc1	n	8.9µM[quencher]	u	n	u	n
CC1=CC(C)(C)N2C(=O)C(=O)c3cc(OC(=O)c4ccco4)cc1c32	x	n	n	n	12.6µM	n
Cc1ccc(CNc2nc(-c3cccs3)nc3ccccc23)cc1	u	u	n	u	n	40µM
CC1=NN(c2nc(-c3ccc(C)cc3)cs2)C(=O)C1N=Nc1ccc2ccccc2c1 (stereo unspecified)	n	n	n	n	1.4µM	n
Cc1sc2nc3c(SC(C)C(=O)O)cc(C(=O)c4ccccc4O)cn3c(=O)c2c1C (stereo unspecified)	u	n	n	n	14µM	n
COc1ccc(OC)c(-c2csc(NC(=O)CSc3ccc([N+](=O)[O-])cc3)n2)c1	u	11µM[quencher]	u	n	u	n
O=C(NCCc1cccs1)c1ccc(Cn2c(SCc3ccc(F)cc3)nc3cccnc32)cc1	x	n	x	x	n	n
NS(=O)(=O)c1cc(C(=O)O)cc(N2CCCC2)c1Oc1ccccc1	u	x	n	u	x	x
CCN1C(=O)/C(=c2\o/c(=C3\C=Cc4ccccc4N3CC)c(=O)n2CC)SC1=S	n	n	n	n	u	n
COc1cccc(-n2c(-c3ccco3)nc3c(cnn3-c3ccc(C)cc3)c2=O)c1	x	n	x	x	n	n
Cc1ccnc(NC(=S)NC(=O)/C=C/c2ccco2)c1	u	n	n	u	u	n
